Activity calls are given as the source filed them. Unless noted, how the calls were made is not given here.
How the values were obtained:
[1] = system: XIP peptide (Xip251-270) binding; test: XIP fragment 251-270 binding compounds – biochemical, small-molecule microarray, fluorescence 635/667 nm, 0.1 µg/mL protein, primary screen (AID 1182); conditions: fluorescent protein binding, 635 nm, higher = more signal, called active from +8 up or from −8 down
[2] = system: XIP peptide (Xip251-270); test: compounds binding XIP fragment 251-270 – biochemical, small-molecule microarray, fluorescence 635/667 nm, 0.5 µg/mL protein, primary screen (AID 1183); conditions: fluorescence 635 nm, higher = more signal
[3] = blood-stage malaria parasite viability loss – strain 3D7, DAPI fluorescence, 100 nL, primary screen (AID 1184);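 further: parasites grown inside human red blood cells in medium with human serum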; conditions: P. falciparum 3D7 growth, 3 d, higher = more signal
[4] = molecular target: Homeobox protein Hox-A13 (Mus musculus) (UniProt Q62424); test: disruptors of Hoxa13 oligonucleotide interaction – biochemical, fluorescence polarization, labeled oligonucleotide, primary screen (AID 1185); conditions: Hoxa13:DNA binding, 15 min, higher = more signal, called active from +8 up or from −8 down
Homeobox protein Hox-A13 (Mus musculus), sequence (Q62424 whole entry, looked up): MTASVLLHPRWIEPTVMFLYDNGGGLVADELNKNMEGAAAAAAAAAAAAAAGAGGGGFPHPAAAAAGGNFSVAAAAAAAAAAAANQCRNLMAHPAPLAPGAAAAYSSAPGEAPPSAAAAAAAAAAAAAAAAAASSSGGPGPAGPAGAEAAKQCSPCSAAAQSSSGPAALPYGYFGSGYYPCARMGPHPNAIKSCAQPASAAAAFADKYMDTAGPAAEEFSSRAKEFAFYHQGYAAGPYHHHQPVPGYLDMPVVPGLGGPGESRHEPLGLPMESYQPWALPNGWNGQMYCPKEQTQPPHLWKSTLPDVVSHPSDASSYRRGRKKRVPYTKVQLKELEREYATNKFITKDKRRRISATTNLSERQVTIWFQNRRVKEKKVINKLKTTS

[5] = blockers of DNA damage checkpoint Chk1 activation – imaging, HeLa, hydroxyurea, phospho-Chk1 antibody, percent positive cells, primary screen (AID 1186); conditions: hydroxyurea-induced phospho-Chk1 immunofluorescence imaging, higher = more signal
[6] = blockers of DNA damage checkpoint Chk1 activation – imaging, HeLa, hydroxyurea, phospho-Chk1 nuclear intensity, primary screen (AID 1187); conditions: hydroxyurea-induced phospho-Chk1 immunofluorescence imaging, higher = more signal

| Compound | composite z-score [1] | composite z-score [2] | z-score [3] | z-score [4] | z-score [5] | z-score [6] |
| --- | --- | --- | --- | --- | --- | --- |
| COC(=O)[C@@]1(Cc2ccc(F)cc2)[C@H]2c3cc(C(=O)N4CCCC4)n(CCc4c[nH]c5ccccc45)c3C[C@H]2CN1C(=O)c1ccccc1 | 0.0236 (inactive) | 0.714 | -1.55 | -3.15 (inactive) | 0.916 (inactive) | 0.634 (inactive) |
| CC(=O)N1CC2(CC2)CC1c1ccccc1 (configuration not stated) | 0.485 (inactive) | 0.915 | -0.0608 | -1.06 (inactive) | 0.465 (inactive) | 0.444 (inactive) |
| [N-]=[N+]=NCc1ccccc1[C@H]1OC(c2ccc(OCCCO)cc2)=N[C@@]1(Cc1ccccc1N=[N+]=[N-])C(=O)NCC(O)CO (some centres not stated) | 0.665 (inactive) | 0.603 | -2.31 | -4.17 (inactive) | -0.266 (inactive) | 0.0665 (inactive) |
| COCCCNC(=O)[C@@]1(CCC(=O)OC(C)(C)C)N=C(c2ccc(OCCCO)cc2)O[C@H]1c1ccccc1N=[N+]=[N-] | 3.51 (inactive) | 0.476 | -2.39 | -4.09 (inactive) | 0.739 (inactive) | 1.43 (inactive) |
| CCOC(=O)C[C@H]1[C@H](OC(=O)c2cc3ccccc3oc2=O)[C@@H](NC(=O)c2ccccc2)c2cc(OCCCO)ccc2N1C(=O)c1ccccc1 | -0.0879 (inactive) | 0.283 | -1.66 | -1.56 (inactive) | 0.171 (inactive) | -0.0272 (inactive) |
| CCOC(=O)C[C@H]1[C@H](OC(=O)c2ccccc2-c2ccccc2)[C@@H](NC(=O)c2ccc3ccccc3n2)c2cc(OCCCO)ccc2N1C(=O)Cc1ccc(OC)cc1 | -0.0195 (inactive) | -0.203 | -1.64 | -2.31 (inactive) | 0.332 (inactive) | -0.135 (inactive) |
| COCCOC(=O)N1C(=O)[C@@]2(c3cc(C#CCNC(N)=O)ccc31)[C@H](C(N)=O)[C@H]1C(=O)O[C@H](c3ccccc3)[C@H](c3ccccc3)N1[C@@H]2c1ccccc1OCCO | 0.253 (inactive) | 0.485 | 0.0701 | -2.45 (inactive) | 0.0661 (inactive) | 0.588 (inactive) |
| O=C1N(Cc2ccccc2)c2ccccc2C[C@]12N=C(c1ccc(OCCCO)cc1)O[C@@H]2c1ccccc1 | -0.12 (inactive) | 0.59 | -2.37 | -3.59 (inactive) | -0.0747 (inactive) | -0.154 (inactive) |
| COC(=O)c1c(CC[C@@H](CO)NC(=O)N2CCC[C@H]2Cn2cc(C3(O)CCCCC3)nn2)oc(C(C)=O)c1C(=O)OC | 0.812 (inactive) | 0.499 | -0.373 | -4.77 (inactive) | -0.125 (inactive) | -0.0208 (inactive) |
| N#Cc1ccc(NN2C(C(O)c3ccc(Br)cc3)C=CC3C(=O)N(c4ccccc4)C(=O)C32)cc1 (configuration not stated) | 1.13 (inactive) | 0.529 | 0.401 | -3.13 (inactive) | 0.0643 (inactive) | 0.0338 (inactive) |
| COC(=O)[C@@]1(Cc2ccc(F)cc2)[C@H]2c3cc(C(=O)N(C)C)n(CCc4ccc(OC)c(Br)c4)c3C[C@H]2CN1C(=O)c1ccccc1 | -0.192 (inactive) | 0.167 | -1.75 | -5.01 (inactive) | -0.316 (inactive) | -0.869 (inactive) |
| CCCC[C@@H](O)C1=C(COC)C[C@H]2C(=O)N(Cc3ccccc3)C(=O)[C@H]2[C@H]1CO | 1.47 (inactive) | 0.782 | 0.553 | -4.13 (inactive) | -0.187 (inactive) | 0.274 (inactive) |
| Cc1cc(C)c(C(O)C2C=CC3C(=O)N(c4ccccc4)C(=O)C3N2Nc2ccccc2F)c(C)c1 (configuration not stated) | -0.121 (inactive) | 0.863 | -0.286 | -1.39 (inactive) | 0.153 (inactive) | -0.0495 (inactive) |
| Cc1ccc(S[C@]2(C(=O)NCC(F)(F)F)CC(=O)N(Cc3cc(C(F)(F)F)cc(C(F)(F)F)c3)[C@@H]2c2ccc(CO)cc2I)cc1 | 1.46 (inactive) | 0.981 | -0.609 | -2.68 (inactive) | 0.427 (inactive) | 0.684 (inactive) |
| CN1C(=O)C2C=CC(C(O)c3cccn3C)N(Nc3ccc([N+](=O)[O-])cc3[N+](=O)[O-])C2C1=O (configuration not stated) | -0.438 (inactive) | -0.564 | 0.69 | -5.85 (inactive) | 0.769 (inactive) | 0.127 (inactive) |
| C=CCC(OC(C)=O)[C@@H]1[C@@H](N(Cc2cccc3ccccc23)C(=O)Cc2ccc(F)cc2)c2cc(OCCCO)ccc2N1C(=O)c1ccc2ccccc2c1 (some centres not stated) | -1.12 (inactive) | -0.277 | -1.85 | -1.39 (inactive) | -0.457 (inactive) | -0.395 (inactive) |

| Compound | composite z-score [1] | composite z-score [2] | z-score [3] | z-score [4] | z-score [5] | z-score [6] |
| --- | --- | --- | --- | --- | --- | --- |
| CC(CO)N1C(=O)[C@@H]2[C@H]3C(=O)OCC=C[C@H]3OC23C=CCN(Cn2nnc4ccccc42)C(=O)[C@@H]13 (some centres not stated) | -0.0787 (inactive) | -1.27 | 0.212 | -3.47 (inactive) | 0.612 (inactive) | 0.424 (inactive) |
| O=C(NCCN1CCOCC1)[C@@H]1c2ccccc2C(=O)N(Cc2ccccc2Cl)[C@H]1c1ccc(CO)cc1 | -0.121 (inactive) | -0.209 | -0.879 | -4.26 (inactive) | -0.0685 (inactive) | 0.227 (inactive) |
| COC(=O)C1(CC(C)C)C=C2C(=C(c3ccccc3)C(=O)C2C)CN1 (configuration not stated) | -0.213 (inactive) | 0.758 | -0.104 | -7.47 (inactive) | -0.563 (inactive) | -1.13 (inactive) |
| COC(=O)[C@@H]1N=C(c2ccc(OCCCO)cc2)O[C@@H]1c1ccccc1 | 0.178 (inactive) | 0.759 | -0.641 | -4.34 (inactive) | -0.4 (inactive) | -0.301 (inactive) |
| CC(C)N1CC=CC23O[C@@H]4C=CCCOC(=O)C4[C@H]2C(=O)N(CCCO)[C@@H]3C1=O (some centres not stated) | 0.431 (inactive) | 0.598 | -2.07 | -4.97 (inactive) | -0.0561 (inactive) | -0.12 (inactive) |
| CCCC[C@@H](O)C1=C(COc2ccccc2)C[C@H]2C(=O)N(Cc3ccccc3)C(=O)[C@H]2[C@H]1CO | -0.243 (inactive) | 0.374 | 0.131 | -7.37 (inactive) | -0.782 (inactive) | -0.513 (inactive) |
| Cc1ccc(N2C(=O)c3ccccc3[C@@H](C(=O)NCCCN(C)C)[C@@H]2c2ccc(CO)cc2)nc1 | 1.9 (inactive) | 0.148 | -0.235 | -2.34 (inactive) | 0.026 (inactive) | -0.303 (inactive) |
| CCOC(=O)C1=C[C@@H](c2ccccc2)N(S(=O)(=O)c2ccc(C)cc2)[C@H]1c1ccc(OC)cc1 | 0.138 (inactive) | 0.599 | -1.84 | 0.842 (inactive) | -0.0622 (inactive) | -0.614 (inactive) |
| COCCOC(=O)N1C(=O)[C@@]2(c3ccccc31)[C@H](C(=O)NC[C@H](O)c1ccccc1)[C@H]1C(=O)O[C@H](c3ccccc3)[C@H](c3ccccc3)N1[C@@H]2c1ccc(O)cc1 | 0.26 (inactive) | 0.819 | -1.02 | -3.48 (inactive) | 0.326 (inactive) | 0.653 (inactive) |
| CC(=O)NCCCC[C@@H]1NC(=O)[C@@H]2C[C@H](C(=O)NCCCCCN)[C@H](c3cccc(OCCO)c3)N2C1=O | 0.845 (inactive) | 0.878 | 0.0297 | -2.54 (inactive) | -1.16 (inactive) | -0.913 (inactive) |
| CC(CO)N1C(=O)[C@]2(C)C3C(=O)OCCC/C=C\[C@H]3OC23C=CCN(c2ccc(Cl)cc2)C(=O)[C@@H]13 (some centres not stated) | -0.356 (inactive) | 0.725 | 0.416 | -3.59 (inactive) | 0.0747 (inactive) | 0.651 (inactive) |
| CCCCN1CC=CC23O[C@@H]4/C=C\CCC(C)OC(=O)C4[C@H]2C(=O)N(CCCO)[C@@H]3C1=O (some centres not stated) | -0.571 (inactive) | 0.214 | 0.544 | -3.97 (inactive) | 0.331 (inactive) | -0.112 (inactive) |
| NCCCCCNC(=O)[C@H]1C[C@H]2C(=O)N3CCC[C@H]3C(=O)N2[C@H]1c1cccc(OCCO)c1 | 1.19 (inactive) | 0.707 | -1.24 | -2.47 (inactive) | -0.0667 (inactive) | 0.53 (inactive) |
| NC(=O)NCC#Cc1ccc2c(c1)[C@]1(C(=O)N2)[C@H](c2ccccc2OCCO)N2[C@H](c3ccccc3)[C@H](c3ccccc3)OC(=O)[C@H]2[C@@H]1C(=O)NC[C@H](O)c1ccccc1 | 0.427 (inactive) | 0.209 | -0.521 | -3.58 (inactive) | -0.552 (inactive) | -0.793 (inactive) |
| CCCCC(CC)C(O)C1C=CC2C(=O)N(c3ccccc3)C(=O)C2N1Nc1ccc(C#N)cc1 (configuration not stated) | 0.742 (inactive) | 0.784 | 0.128 | -1.83 (inactive) | -0.185 (inactive) | -0.153 (inactive) |
| Cc1ccc(S[C@]2(C(=O)NCC(F)(F)F)CC(=O)N(Cc3cc(C(F)(F)F)cc(C(F)(F)F)c3)[C@@H]2c2ccc(CO)cc2)cc1 | -0.491 (inactive) | 0.584 | 1.2 | -1.71 (inactive) | 0.0254 (inactive) | 0.474 (inactive) |

— PubChem BioAssay
